Records with an inconclusive call do not appear. Active and inactive are the calls of the source. Calls come from the whole dose curve; as a rule, active = well fitted cell-killing curve with a large enough effect in the repeat runs; inconclusive = weak or mixed curves, or effect the other way; inactive = flat fitted curve, though single readings scatter.
Experiment: cAMP Responsive Elements (CRE) small molecule antagonists, cell-based qHTS assay: qHTS cell viability counter screen (AID 2060913); note: nearly all actives have a fitted effect of over 40% in size
Conditions: CRE-bla HEK293T viability, CellTiter-Glo luminescence, 5 h; series mostly up to 92.4 µM; viability change, negative = cytotoxic: at the top concentration
How it was run: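 CRE-bla HEK293T cells (2,000/well, 18 h) given compound plus NKH477 0.25 uM final for 3 h at 37C; viability counter-screen by CellTiter-Glo luminescence in same wells after 30 min.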
% is set by controls: 0 for no effect and ±100 for the full control effect; potency is the fitted concentration of half-maximal effect.

**Q.** With `Cc1nnc2n1-c1sc(CCC(=O)N3CCOCC3)cc1C(c1ccccc1Cl)=NC2` as the compound, how does the “viability change, negative = cytotoxic” value read?
**A.** The value was -0.132% [at 42.5 µM] (inactive).

**Q.** With `CCN(Cc1ccc(Cl)nc1)/C(=C/[N+](=O)[O-])NC` as the compound, how does the “viability change, negative = cytotoxic” value read?
**A.** The value was -2.07% [at 42.5 µM] (inactive).

**Q.** For `CCC1(c2ccc(N)cc2)CCC(=O)NC1=O` (stereo not given), which Potency is on record?
**A.** Its Potency is “inactive”.

**Q.** With `COc1ccc2c(c1OC)C(=O)O[C@@H]2[C@H]1c2cc3c(cc2CCN1C)OCO3` as the compound, how does the “viability change, negative = cytotoxic” value read?
**A.** The value was 2.24% (inactive).

**Q.** For `C[C@]12CC[C@H]3[C@@H](CCC4=CC(=O)CC[C@@]43C)[C@@H]1CC[C@@H]2O`, which “viability change, negative = cytotoxic” value is on record?
**A.** The value was -4.48% (inactive).

**Q.** Which “viability change, negative = cytotoxic” value does the source give for `CCC(Cl)CCl` (stereo not given) here?
**A.** The value was -0.332% (inactive).

**Q.** Which “viability change, negative = cytotoxic” value does the source give for `O=C(O)C(Cl)(Cl)Br` here?
**A.** Its value is 3.88% (inactive).

**Q.** With `CC(C)CP(=S)(S)CC(C)C` as the compound, how does the “viability change, negative = cytotoxic” value read?
**A.** The value was 0.894% (inactive).

**Q.** For `Cc1ccccc1OP(=O)(Oc1ccccc1C)Oc1ccccc1C`, which “viability change, negative = cytotoxic” value is on record?
**A.** Its value is -0.762% (inactive).

**Q.** With `C=CCOC(N)=O` as the compound, how does the “viability change, negative = cytotoxic” value read?
**A.** The value was -0.446% (inactive).

**Q.** For `c1ccc(-c2ccccc2)cc1`, which Potency is on record?
**A.** Its Potency is “inactive”.

**Q.** For `O=NN1CCN(N=O)CC1`, which “viability change, negative = cytotoxic” value is on record?
**A.** The value was 6.11% (inactive).

**Q.** For `COc1cc(CC(C)N)cc(OC)c1OC` (stereo not given), which “viability change, negative = cytotoxic” value is on record?
**A.** Its value is -3.62% (inactive).

**Q.** Which “viability change, negative = cytotoxic” value does the source give for `CC(C)(COCC1CO1)COCC1CO1` (stereo not given) here?
**A.** Its value is 3.16% (inactive).

**Q.** Which “viability change, negative = cytotoxic” value does the source give for `CC(C)CCON=O` here?
**A.** The value was 4.57% (inactive).

**Q.** For `c1ccc2c(c1)Oc1ccccc1O2`, which Potency is on record?
**A.** Its Potency is “inactive”.

**Q.** With `c1ccc(P(c2ccccc2)c2ccccc2)cc1` as the compound, how does the Potency read?
**A.** Its Potency is “inactive”.

**Q.** With `CC1(C)CON(Cc2ccccc2Cl)C1=O` as the compound, how does the “viability change, negative = cytotoxic” value read?
**A.** Its value is 0.194% (inactive).

**Q.** With `CN(C)CCc1c[nH]c2cccc(O)c12` as the compound, how does the “viability change, negative = cytotoxic” value read?
**A.** Its value is 0.405% (inactive).

**Q.** Which “viability change, negative = cytotoxic” value does the source give for `Cl/C=C\CCl` here?
**A.** Its value is 10.5% (inactive).

**Q.** Which Potency does the source give for `COCCl` here?
**A.** Its Potency is “inactive”.

**Q.** For `BrCCCBr`, which “viability change, negative = cytotoxic” value is on record?
**A.** The value was 5.19% (inactive).

**Q.** For `O=C(O)COc1cc(Cl)c(Cl)cc1Cl`, which Potency is on record?
**A.** The Potency was “inactive”.

**Q.** Which “viability change, negative = cytotoxic” value does the source give for `C=C(Cl)CSC(=S)N(CC)CC` here?
**A.** The value was -6.6% (inactive).

**Q.** For `CCCCC(CC)COC(=O)c1ccc(C(=O)OCC(CC)CCCC)c(C(=O)OCC(CC)CCCC)c1` (stereo not given), which Potency is on record?
**A.** The Potency was “inactive”.

**Q.** Which Potency does the source give for `O=c1oc2ccccc2c(O)c1C(CC(O)c1ccc(-c2ccc(Br)cc2)cc1)c1ccccc1` (stereo not given) here?
**A.** The Potency was “inactive”.

**Q.** For `C[CH2][Hg][N]1C(=O)C2C(C1=O)C1(Cl)C(Cl)=C(Cl)C2(Cl)C1(Cl)Cl` (stereo not given), which viability change, negative = cytotoxic is on record?
**A.** Its viability change, negative = cytotoxic is -25.3% [at 18.9 µM] (inactive).

**Q.** For `Clc1ccc2ccccc2c1`, which “viability change, negative = cytotoxic” value is on record?
**A.** The value was -5.1% (inactive).

**Q.** With `COCCC#N` as the compound, how does the “viability change, negative = cytotoxic” value read?
**A.** The value was 9.59% (inactive).

**Q.** With `COc1ccc2c(c1OC)C(=O)O[C@H]2[C@@H]1c2cc3c(cc2CCN1C)OCO3` as the compound, how does the “viability change, negative = cytotoxic” value read?
**A.** The value was -7.57% [at 42.5 µM] (inactive).

**Q.** Which Potency does the source give for `C[N+](C)(C)C` here?
**A.** Its Potency is “inactive”.

**Q.** With `CCCCCCCCCCCCCCCC[N+](C)(C)C` as the compound, how does the Potency read?
**A.** Its Potency is 54.5 µM (active).

**Q.** Which Potency does the source give for `CN(C)C(=O)C(c1ccccc1)c1ccccc1` here?
**A.** Its Potency is “inactive”.

**Q.** With `C[N+](=O)[O-]` as the compound, how does the “viability change, negative = cytotoxic” value read?
**A.** Its value is 3.04% (inactive).

**Q.** With `CCC(CC)(CNC(=O)CCCO)c1cccc(OC)c1` as the compound, how does the “viability change, negative = cytotoxic” value read?
**A.** The value was 1.99% [at 42.5 µM] (inactive).

**Q.** Which “viability change, negative = cytotoxic” value does the source give for `CNC(=O)Oc1cc(C)c(SC)c(C)c1` here?
**A.** The value was -2.71% (inactive).

**Q.** Which “viability change, negative = cytotoxic” value does the source give for `C[C@]12C=CC(=O)C=C1CC[C@@H]1[C@@H]2CC[C@@]2(C)[C@H]1CC[C@]2(C)O` here?
**A.** Its value is 2.13% [at 42.5 µM] (inactive).

**Q.** For `Nc1ccc(N)cc1`, which Potency is on record?
**A.** The Potency was “inactive”.

**Q.** With `CCOC1Oc2ccc(OS(C)(=O)=O)cc2C1(C)C` (stereo not given) as the compound, how does the “viability change, negative = cytotoxic” value read?
**A.** Its value is -4.03% (inactive).

**Q.** With `CCOC(=O)COc1cc(-c2nn(C)c(OC(F)F)c2Cl)c(F)cc1Cl` as the compound, how does the “viability change, negative = cytotoxic” value read?
**A.** The value was 0.562% (inactive).
